Consider 18 molecules from PubChem BioAssay (Tox21).

Unmarked numbers belong to inactive results. Records with an inconclusive call do not appear. Calls of active or inactive are those of the source. Unless noted, calls follow the shape of the dose curve; as a rule, active = well fitted curve in the direction sought with a large enough effect in the repeat runs; inconclusive = weak or mixed curves; inactive = no such curve, though single readings can be large; an effect the other way counts as inactive or inconclusive.

A short description of experiment [1]: qHTS assay to identify small molecule antagonists of the progesterone receptor (PR) signaling pathway - cell viability counter screen (AID 1346798). Also: potency is read from the fitted curve at half-maximal effect; nearly all actives have a fitted effect of over 50% in size. Put shortly:
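PR-UAS-bla HEK293T cells in medium with 2% charcoal-stripped FBS were treated with compounds plus R5020 for 16 hr at 37C. Cell viability was then read by CellTiter-Glo luminescence after 30 min at room temperature in the same wells.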
(In qHTS, concentration-response curves come from the screen itself.)

A short description of experiment [2]: qHTS assay to identify small molecule antagonists of the TGF-beta/Smad signaling pathway - cell viability counter screen (AID 1346824). Also: nearly all actives have a fitted effect of over 50% in size. The method in brief:
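Cytotoxicity counter-screen run in the same wells as the beta-lactamase Smad reporter read: CellTiter-Glo luminescence after 30 min at room temperature. HEK 293T SBE-bla cells had 5 hr compound exposure at 37 C with TGF-beta1 (0.25 ng/mL stock).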

Experiment [3] is described as follows: qHTS assay to identify small molecule agonists of the TGF-beta/Smad signaling pathway - cell viability counter screen (AID 1346829). Also: top concentration of the series differs between compounds; nearly all actives have a fitted effect of over 45% in size. Put shortly: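 Same-well cytotoxicity: CellTiter-Glo added after the 2 hr room-temperature beta-lactamase substrate step, luminescence measured 30 min later; cells had 5 hr of compound at 37 C.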
Experiment [4] in a line: qHTS assay to identify small molecule agonists of the TGF-beta/Smad signaling pathway (AID 1346859; active = well fitted activation curve with a large enough effect in the signal ratio in the repeat runs, not every such curve was filed as active; the % refers to the signal ratio; also: series mostly up to about 77 µM). Put shortly:
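HEK 293T cells stably carrying a beta-lactamase reporter driven by the Smad binding element were seeded overnight, exposed to DMSO-dissolved compounds for 5 hr at 37 C, 5% CO2, then loaded with FRET substrate for 2 hr at room temperature.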

Experiment [5] has as its target Thyrotropin-releasing hormone receptor (Homo sapiens) (UniProt P34981). The experiment in a line: qHTS assay to identify small molecule antagonists of the thyrotropin-releasing hormone receptor (TRHR) signaling pathway (AID 1346877; active = well fitted inhibition curve with a large enough effect in the repeat runs, not every such curve was filed as active; also: series mostly up to about 51 µM). Put shortly: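 Intracellular calcium fluorescence, read kinetically every second over 3 min, reports TRH-evoked signalling in HEK293 cells carrying TRHR. Test compounds were added 5 min ahead of a 1 nM TRH challenge.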

Experiment [6] can be described thus: Human pregnane X receptor (PXR) small molecule agonists, qHTS cell viability counter screen (AID 1346977). Also: nearly all actives have a fitted effect of over 50% in size. Also: potency is read from the fitted curve at half-maximal effect. The method in brief: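 PXR-Luc HepG2 cells in medium with 5% charcoal-stripped FBS were pre-incubated 5hr, then exposed to compounds for 24hr at 37C. Viability was read in the same wells by CellTiter-Fluor fluorescence, reagent added after 23hr with a 1hr incubation.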

Experiment [7] can be described thus: Caspase-3/7 induction in HepG2 cells by small molecules, qHTS assay (AID 1346978). Also: nearly all actives have a fitted effect of over 15% in size. Also: potency is read from the fitted curve at half-maximal effect. Put shortly: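 Caspase-3/7 induction was measured by Caspase-Glo 3/7 luminescence (30 min, room temperature) after a 17 hr compound exposure of wild-type HepG2 cells seeded at 2,000 per well and pre-incubated 5 hr.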
Experiment [8] in a line: Caspase-3/7 induction in CHO-K1 cells by small molecules, qHTS cell viability counter screen (AID 1346979). Also: nearly all actives have a fitted effect of over 35% in size. Also: potency is read from the fitted curve at half-maximal effect. The method in brief: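 Wild-type CHO-K1 cells were seeded at 1,500 per well, rested 5hr at 37 C, then exposed to compounds in DMSO. After 16hr, CellTiter-Fluor reagent was added and fluorescence read 1hr later as the viability measure.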
Experiment [9] can be described thus: qHTS assay to identify small molecule agonists of the progesterone receptor (PR) signaling pathway - cell viability counter screen (AID 1346799; calls by dose curve; also: nearly all actives have a fitted effect of over 45% in size; also: potency is read from the fitted curve at half-maximal effect). Put shortly:
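PR-UAS-bla HEK293T cells, 3,000 per well in medium with 2% charcoal-stripped FBS, were preincubated 6 hr at 37C, then exposed to compounds for 16 hr; viability was read as CellTiter-Glo luminescence after 30 min at room temperature.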

For experiment [10], the target named is Thyrotropin-releasing hormone receptor (Homo sapiens) (UniProt P34981). The experiment is described as follows: qHTS assay to identify small molecule agonists of the thyrotropin-releasing hormone receptor (TRHR) signaling pathway (AID 1346891; calls by dose curve; also: series mostly up to about 58 µM). The method in brief: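 TRHR-expressing HEK293 cells were plated 18 h at 37 °C/5% CO2, loaded with calcium dye 2 h at 37 °C, then given compound in DMSO; fluorescence was read kinetically for 3 min at 1 s intervals.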
Chain of Thyrotropin-releasing hormone receptor (Homo sapiens) (P34981 whole entry, looked up): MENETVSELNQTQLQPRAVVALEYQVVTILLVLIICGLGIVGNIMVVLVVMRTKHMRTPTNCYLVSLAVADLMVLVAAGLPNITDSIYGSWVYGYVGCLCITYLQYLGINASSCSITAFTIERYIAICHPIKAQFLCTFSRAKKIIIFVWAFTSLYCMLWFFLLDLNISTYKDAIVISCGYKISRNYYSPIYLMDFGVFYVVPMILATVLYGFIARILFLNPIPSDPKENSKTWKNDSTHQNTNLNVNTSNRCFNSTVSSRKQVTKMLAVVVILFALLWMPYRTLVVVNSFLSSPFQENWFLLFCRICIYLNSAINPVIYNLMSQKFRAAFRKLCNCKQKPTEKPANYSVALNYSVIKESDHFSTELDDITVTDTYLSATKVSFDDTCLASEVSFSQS

For the molecule `N#Cc1nc(Cl)c(Cl)c(Cl)c1Cl`, the Potency in experiment [1] was 24.3 µM (active); in [6] it was 48.6 µM (active); in [8], 1.72 µM (active). Further, the Potency entry in [2], in experiment [3], in experiment [5] and in experiment [7] was “inactive” each time. The molecule was classed as inactive in experiment [4].

As for `NCc1cccc(C2CCN(C(=O)c3ccc(C#Cc4ccccc4F)o3)CC2)c1`, the Potency in experiment [1] was 48.6 µM (active); in experiment [9], 61.1 µM (active). For the same molecule, in [4], the outcome was inactive. In addition, the Potency result in experiment [5] and in [10] was “inactive” throughout.

On to `CN(C[C@@H](CC[N+]12CCC(C3CCCCC3)(CC1)CC2)c1ccc(Cl)c(Cl)c1)C(=O)c1cc(C(F)(F)F)cc(C(F)(F)F)c1`, for which the Potency in experiment [1] was 27.3 µM (active); in experiment [9] it was 13.7 µM (active); in [8], 61.1 µM (active). The Potency entry in experiment [2], in experiment [5], in experiment [10] and in experiment [7] was “inactive” in each case.

Turning to `N#Cc1ccc(C/C(=N/NC(=O)Nc2ccc(OC(F)(F)F)cc2)c2cccc(C(F)(F)F)c2)cc1`, the Potency result in experiment [9], in [2], in experiment [3], in experiment [5], in experiment [10] and in [6] was “inactive” in each case. Also, the Potency result in [7] is “inactive”. Further, in [4], the call was inactive.

For the molecule `O=C(NCc1ncc(C(F)(F)F)cc1Cl)c1c(Cl)cccc1Cl`, the Potency entry in experiment [9], in experiment [2], in [3], in [5], in experiment [10] and in experiment [6] was “inactive” each time. In addition, the Potency result in experiment [8] is “inactive”. Moreover, the molecule was called inactive in [4]. Moreover, the Potency in experiment [7] was 19.3 µM (active).

As to `CN[C@H]1CC[C@@H](c2ccc(Cl)c(Cl)c2)c2ccc(S(N)(=O)=O)cc21`, the Potency in experiment [1] was 48.6 µM (active); in experiment [9] it was 48.6 µM (active); in [6] it was 61.1 µM (active); in [8] it was 61.1 µM (active). Further, the Potency result in [2], in experiment [5] and in experiment [10] was “inactive” each time. Also, the outcome in experiment [4] was inactive.

With `CN1CCN(CCCN2c3ccccc3Sc3ccc(Cl)cc32)CC1`, in [1], the Potency was 21.1 µM (active). Further, the Potency entry in experiment [2], in experiment [3] and in experiment [7] was “inactive” throughout. Besides, in experiment [4], the molecule was classed as inactive.

On to `Cc1cc(Br)ccc1NC(=O)CCl`, for which the Potency was 15.4 µM (active) in experiment [1], 27.3 µM (active) in experiment [9], 54.5 µM (active) in experiment [6] and 21.7 µM (active) in [8]. The Potency entry in experiment [2], in experiment [5], in experiment [10] and in experiment [7] was “inactive” in each case.

For `O=C(c1ccccc1)c1ccc(Cl)cc1`, the Potency result in experiment [9], in experiment [2], in [3], in experiment [5], in experiment [10] and in experiment [6] was “inactive” each time. In addition, the Potency entry in experiment [7] is “inactive”. For the same molecule, the call in [4] was inactive. Further, the Potency in experiment [8] is 61.1 µM (active).

On to `CC1=C(/C=C/C(C)=C/C=C/C(C)=C\C(=O)O)C(C)(C)CCC1`, for which the Potency entry in experiment [9], in experiment [2], in experiment [3], in [5], in experiment [10] and in experiment [6] was “inactive” throughout. In experiment [7], the Potency result is “inactive”. For the same molecule, the call in experiment [4] was inactive.

Turning to `COc1cc(OC)nc(NC(=O)NS(=O)(=O)Nc2ccccc2C(=O)N(C)C)n1`, the Potency result in [9], in [2], in experiment [3], in [5], in experiment [10] and in [6] was “inactive” in each case. Also, the Potency result in [7] and in experiment [8] was “inactive” throughout. Besides, the result in experiment [4] was inactive.

Consider `CC(C)(c1ccc(Oc2ccc(N)cc2)cc1)c1ccc(Oc2ccc(N)cc2)cc1`, for which the Potency result in experiment [9], in [2], in experiment [3], in [5], in experiment [10] and in [7] was “inactive” throughout. Also, in experiment [4], the molecule was called inactive. For the same molecule, in experiment [8], the Potency is 48.6 µM (active).

With `O=c1cc[nH]cc1`, the Potency entry in experiment [9], in [2], in experiment [3], in experiment [5], in experiment [10] and in experiment [6] was “inactive” in each case. In addition, the Potency entry in [7] and in experiment [8] was “inactive” each time. In addition, in experiment [4], the molecule was called inactive.

As to `c1ccc2c(c1)-c1ccc3ccc4cccc5cc-2c1c3c45`, the Potency result in experiment [9], in experiment [2], in experiment [3], in experiment [5], in [10] and in experiment [6] was “inactive” in each case. In addition, the Potency result in experiment [7] is “inactive”.

On to `O=C1OC(O)C(C(Cl)Cl)=C1Cl` (stereo unspecified), for which the Potency result in experiment [9], in experiment [2], in experiment [3], in experiment [5] and in [7] was “inactive” each time. The molecule was classed as inactive in experiment [4]. For the same molecule, in [8], the Potency was 17.8 µM (active).

Consider `COCCC(=O)OC`, for which the Potency result in [9], in experiment [2], in [3], in experiment [5], in experiment [6] and in experiment [7] was “inactive” in each case. The Potency result in [8] was “inactive”. In addition, in experiment [4], the molecule was called inactive.

Consider `CN(C/C=C/c1ccccc1)Cc1cccc2ccccc12`, for which the Potency entry in [9], in experiment [2], in [5], in experiment [6], in [7] and in experiment [8] was “inactive” throughout. Further, the molecule was called inactive in experiment [4].

On to `c1ccc(-c2nc3ccccc3[nH]2)cc1`, for which the Potency result in experiment [9], in experiment [2], in experiment [5], in [10] and in [7] was “inactive” throughout. Further, the molecule was called inactive in [4].
